According to PubChem BioAssay (NCATS):
Values joined by “and” are separate entries in the source; they are usually repeats but may differ in a detail not shown here. Identical values can stand only once. A number with no mark means an inactive call.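 Rule for the calls: active = compounds whose dose series gives a full or clear partial fitted curve of increased nuclear translocation; inconclusive = weak partial curve or effect only at the top dose; inactive = no dose-dependent translocation response.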

What follows are molecules tested against Glucocorticoid receptor (Homo sapiens) (UniProt P04150) (assay: GR-GFP Redistribution (AID 450)). Details: U2OS GR-GFP nuclear translocation, laser cytometry, 2 h.
Chain of Glucocorticoid receptor (Homo sapiens) (P04150 whole entry, looked up): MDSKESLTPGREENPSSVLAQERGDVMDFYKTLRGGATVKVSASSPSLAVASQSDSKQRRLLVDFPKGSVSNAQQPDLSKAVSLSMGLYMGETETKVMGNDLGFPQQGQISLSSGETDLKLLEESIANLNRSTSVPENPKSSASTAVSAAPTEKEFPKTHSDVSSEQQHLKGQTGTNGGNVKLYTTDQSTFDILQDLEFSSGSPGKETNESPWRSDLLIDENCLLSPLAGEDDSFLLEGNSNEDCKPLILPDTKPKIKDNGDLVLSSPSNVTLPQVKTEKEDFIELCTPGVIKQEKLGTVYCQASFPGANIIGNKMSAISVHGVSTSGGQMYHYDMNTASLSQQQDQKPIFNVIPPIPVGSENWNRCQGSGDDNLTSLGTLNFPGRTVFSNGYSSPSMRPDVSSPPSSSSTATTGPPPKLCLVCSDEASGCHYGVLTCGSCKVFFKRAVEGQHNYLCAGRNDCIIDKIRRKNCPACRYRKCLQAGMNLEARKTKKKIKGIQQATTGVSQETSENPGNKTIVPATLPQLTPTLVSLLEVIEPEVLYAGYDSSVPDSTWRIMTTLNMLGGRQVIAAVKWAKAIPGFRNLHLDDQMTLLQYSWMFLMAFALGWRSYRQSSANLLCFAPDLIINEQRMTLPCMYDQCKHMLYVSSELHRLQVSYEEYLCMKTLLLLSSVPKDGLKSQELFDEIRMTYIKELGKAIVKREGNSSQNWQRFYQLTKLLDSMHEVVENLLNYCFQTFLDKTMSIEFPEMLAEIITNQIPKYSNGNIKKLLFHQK
Excerpt: NIH Molecular Libraries Screening Centers Network [MLSCN]
NIH Chemical Genomics Center [NCGC]
The glucocorticoid receptor (GR) Redistribution assay (BioImage) enables the visualization of GR cytoplasmic to nuclear translocation by the use of a GR-GFP fusion. GR is normally cytosolic, however ligands such as dexamethasone, cause nuclear translocation where the protein binds to response elements and interacts with various co-factors to modulate transcription. Because both functional agonists and antagonists can induce nuclear translocation, this assay can detect ligands regardless of their effects on gene expression. GR-GFP expressing U20S cells were used here. Dexamethasone was the positive control for translocation and data normalization. Detection of nuclear translocation was performed in 1536-well plates using the Acumen laser scanning plate cytometer (TTP LabTech). Validation of this assay and a detailed protocol have been described.
NCGC Assay Protocol Summary:
GR-GFP U2OS cells were maintained in DMEM with Glutamax and high glucose, 1% v/v penicillin-streptomycin, and 0.5 mg/mL Geneticin. For cell culture, 10% […] fetal bovine serum (FBS) was used (Invitrogen #26140-079). For cell plating 10% dextran, charcoal-stripped FBS (Hyclone SH30068.03) was used. U2OS cells were trypsin treated, suspended in medium, and passed through a 40 um basket filter. The cells were seeded at 600 cells/5 uL/well into clear-bottom black sided 1536-well plates and incubated for approximately 20 hrs, 37degC, 5%, CO2 in a tissue culture incubator. Twenty-three nL of compound was delivered by pin tool and the plates were incubated as above for 2 hrs. The compounds were tested as a 7-point titration ranging from 46 uM to 0.6 nM. The cells were fixed using the Kalypsys Washer/Dispenser station. The fixing protocol involved aspiration of the cell media, addition of 6 uL/well of PBS, aspiration of PBS, addition of 5uL/well of 100% methanol, aspiration of methanol, and addition of 3 uL/well PBS with 1.5 uM propidium iodide (PI). The plates were read by the Acumen Explorer using a 1 x 8 um scan of the whole well area. PI fluorescence triggered the collection of PI and GFP signals. A nuclei population was defined by a 10 to 100 um width and depth filter that eliminated small and large fluorescent particles. Two subpopulations of nuclei were then defined by peak intensity of GFP fluorescence to obtain translocated and untranslocated objects. The number of translocated objects was used for data normalization.
Keywords: NIH Roadmap, MLSCN, MLI, MLSMR, sOGT, qHTS, NCGC
Potency is the fitted concentration of half-maximal effect.

| SMILES | Potency |
| --- | --- |
| COc1ccc2[nH]c3c(c2c1)CCNC3 | > 46 µM |
| O=c1ccc2[nH]cc(C3=CCNCC3)c2[nH]1 | > 46 µM |
| CCS(=O)(=O)Nc1cccc(C(=C2CCCCC2)c2cnc[nH]2)c1 | > 46 µM |
| CN(N=O)c1cc(O)ccc1O | > 46 µM |
| N[C@@H](Cn1oc(=O)[nH]c1=O)C(=O)O | > 46 µM |
| c1cc2c(c(NC3=NCCN3)c1)CCCC2 | > 46 µM |
| OCc1cnc[nH]1 | > 46 µM |
| CC(C)[C@@]1(NC(=O)[C@@H]2C[C@@H]3c4cccc5[nH]cc(c45)C[C@H]3N(C)C2)O[C@@]2(O)[C@@H]3CCCN3C(=O)[C@H](Cc3ccccc3)N2C1=O | > 20.6 µM |
| N#CCCN | > 46 µM |
| CC(=O)NBr | > 46 µM |
| O=C(O)c1cc[c]([Hg][Cl])cc1 | > 46 µM |
| c1ccc2c(N3CCNCC3)cccc2c1 | > 46 µM |
| O=[N+]([O-])c1ccc2nc(N3CCNCC3)ccc2c1 | > 46 µM |
| CN1CCc2cc(O)cc3c2[C@H]1Cc1ccc(O)c(O)c1-3 | > 46 µM |
| C[N+]1(C)CCc2cc3c(cc2[C@H]1[C@@H]1OC(=O)c2c1ccc1c2OCO1)OCO3 | > 20.6 µM |
| c1ccc2c(c1)[I+]c1ccccc1-2 | > 46 µM |
| O=[N+]([O-])c1cc(O)c(O)c([N+](=O)[O-])c1 | > 46 µM |
| C[N+]1(C)CCN(c2ccccc2)CC1 | > 46 µM and > 20.6 µM |
| C[N+](C)(C)CCOC(=O)CBr | > 46 µM |
| CC(C)(C)c1cc(C=C(C#N)C#N)cc(C(C)(C)C)c1O | > 46 µM |

| SMILES | Potency |
| --- | --- |
| CCCN(CCC)[C@@H]1CCc2cccc(O)c2C1 | > 46 µM |
| Cc1cc(C)cc(C(=O)OC2C[C@H]3CC[C@@H](C2)N3C)c1 (stereo not given in full) | > 46 µM |
| CC(C)(C)c1cc(O)ccc1O | > 46 µM |
| NCCCP(=O)(O)O | > 46 µM |
| NC(=O)COc1c(F)cc(SCCNS(=O)(=O)c2ccccc2)cc1F | > 46 µM |
| N#CC(C#N)=Cc1cc(O)c(O)c(O)c1 | > 46 µM |
| NCCc1c[nH]c2ccc(C(N)=O)cc12 | > 46 µM |
| CCCN(CCC)CCc1ccc(O)c(O)c1 | > 46 µM |
| CN1CCc2cccc(Cl)c2CC1 | > 46 µM |
| CNC(=O)OCC[N+](C)(C)C | > 46 µM |
| CCC1(C)CC(=O)NC(=O)C1 | > 20.6 µM |
| CCCN1CCc2cc(O)cc3c2[C@H]1Cc1ccc(O)c(O)c1-3 | > 46 µM |
| Clc1cc(I)cc(Cl)c1NC1=NCCN1 | > 46 µM |
| O=S(=O)(O)c1cc(O)ccc1O | > 20.6 µM |
| C[C@@H]1O[C@H](C[N+](C)(C)C)CS1 | > 46 µM |
| CN1[C@@H]2CC[C@H]1CC(OC1c3ccccc3CCc3ccccc31)C2 (stereo not given in full) | > 20.6 µM |
| CCCCCCC(C)(C)c1ccc([C@@H]2C[C@H](O)CC[C@H]2CCCO)c(O)c1 | > 46 µM |
| CCN(CCCl)Cc1ccccc1Br | > 46 µM |
| NNC(=O)c1ccc(O)cc1 | > 46 µM |
| COc1ccc2[nH]cc(CCN)c2c1 | > 46 µM |
